This is part of a sample that, as a whole, favours compounds with a hit. Of some 83,000 tested, about 20% had one in any assay.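 In brief: 96-well plates, 48 h treatment, single concentration, percent growth endpoint.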 Unmarked numbers belong to inactive results. Calls of active or inactive are those of the source. Rule for the calls: active = growth percent below 10; inactive = the rest.
Key:
Test in all cases: NCI-60 one-dose screen, 48 h (100 = growth as untreated, 0 = no growth, -100 = all killed)
Details in all cases: 10 µM unless noted
HCT-15 colon = tested on: HCT-15 colon
HT29 colon = tested on: HT29 colon
SNB-75 CNS = tested on: SNB-75 CNS
SNB-19 CNS = tested on: SNB-19 CNS
U251 CNS = tested on: U251 CNS
PC-3 prostate = tested on: PC-3 prostate
SK-MEL-5 melanoma = tested on: SK-MEL-5 melanoma
UACC-62 melanoma = tested on: UACC-62 melanoma
LOX IMVI melanoma = tested on: LOX IMVI melanoma
SK-MEL-28 melanoma = tested on: SK-MEL-28 melanoma
SK-MEL-2 melanoma = tested on: SK-MEL-2 melanoma
EKVX NSCLC = tested on: EKVX NSCLC
SN12C renal = tested on: SN12C renal
UO-31 renal = tested on: UO-31 renal
TK-10 renal = tested on: TK-10 renal
ACHN renal = tested on: ACHN renal
CAKI-1 renal = tested on: CAKI-1 renal
A498 renal = tested on: A498 renal
CCRF-CEM leukemia = tested on: CCRF-CEM leukemia
MOLT-4 leukemia = tested on: MOLT-4 leukemia

Row | SMILES | growth (HCT-15 colon) | growth (HT29 colon) | growth (SNB-75 CNS) | growth (SNB-19 CNS) | growth (U251 CNS) | growth (PC-3 prostate) | growth (SK-MEL-5 melanoma) | growth (UACC-62 melanoma) | growth (LOX IMVI melanoma) | growth (SK-MEL-28 melanoma) | growth (SK-MEL-2 melanoma) | growth (EKVX NSCLC) | growth (SN12C renal) | growth (UO-31 renal) | growth (TK-10 renal) | growth (ACHN renal) | growth (CAKI-1 renal) | growth (A498 renal) | growth (CCRF-CEM leukemia) | growth (MOLT-4 leukemia) [%]
1 | Cc1ccc(C(=O)c2ccc(CC(=O)N/N=C/c3ccc(O)cc3O)n2C)cc1 | 16.8% | 64% | 31.1% | 49.4% | 37.6% | 61.1% | 39.3% | 29.8% | 18.8% | 46.4% | 59.5% | 34.2% | 55.7% | 19.8% | 52.9% | 16.5% | 46.6% | 87.4% | 16.8% | –
2 | COc1cc2cc(Oc3ccc(NC(=O)Nc4ccccc4)cc3)c(C)nc2cc1OCCN1CCCCC1 | 14.3% | 17% | 74.9% | 91.6% | 21.5% | 82.7% | 84.7% | 95.4% | 78.7% | 91.6% | 100% | 99.8% | 89.9% | 64.3% | 108% | 84.4% | 96.1% | 55.4% | -20.9% (active) | –
3 | COC(=O)c1nc(-c2ccccc2)oc1S(=O)(=O)N1CCC(C(N)=O)CC1 | 42.8% | 32.9% | 93.2% | 93.3% | 88.6% | 62.7% | 81.6% | 79.6% | 63.7% | 63.4% | 91.2% | 69.7% | 83.6% | 55.3% | 23.2% | 39.6% | 49.5% | 87.4% | -3.72% (active) | –
4 | C=CCCC(=O)N1C=CC(=O)[C@H](O)[C@@H]1/C=C/c1ccccc1 | 36.5% [100 µM] | 39.4% [100 µM] | 85% [100 µM] | 44.5% [100 µM] | 33% [100 µM] | 51.2% [100 µM] | 0.433% [100 µM] (active) | 27.8% [100 µM] | 27.9% [100 µM] | 53.7% [100 µM] | 77.7% [100 µM] | 37.4% [100 µM] | 42% [100 µM] | 29% [100 µM] | 54.9% [100 µM] | 28.1% [100 µM] | 15.7% [100 µM] | 83.4% [100 µM] | 27.7% [100 µM] | –
5 | Nc1nc(C(=O)N/N=C/c2ccc(N3CCOCC3)cc2)nn1-c1ccc(S(N)(=O)=O)cc1 | 108% | 106% | 83% | 102% | 98.3% | 101% | 102% | 102% | 97.4% | 117% | 104% | 101% | 103% | 85.4% | 94.4% | 109% | 89.8% | 107% | 112% | 123
6 | COc1ccc(C/C(C)=C(\c2ccc(O)cc2)c2ccc(OCCN3CCCC3)cc2)cc1 | 102% | 88.4% | 94.2% | 103% | 106% | 96.8% | 111% | 102% | 98.3% | 97% | 100% | 101% | 100% | 86.1% | 121% | 97.1% | 97% | 91.7% | 92.3% | 85.3
7 | O=C(CCCCCCN1CC(=O)N2[C@@H](C3CCCCC3)c3[nH]c4ccccc4c3C[C@H]2C1=O)NO | 115% | 58.9% | 38.1% | 74.6% | 70.2% | 62.7% | 66% | 35.3% | -3.25% (active) | 60.7% | 69.2% | 77.7% | -97.1% (active) | 84.8% | 48.5% | 88.7% | 70.8% | 82.1% | 26.5% | –
8 | COc1ccc(C2C(C#N)=C(N)Oc3c2sc2c(Br)cccc32)cc1 (stereo not given) | 19.1% | 5% (active) | 11.3% | 44.8% | 20.4% | 25.5% | 29.3% | 10.6% | 29.2% | 59.5% | 10.9% | 46.2% | 37.3% | 35.9% | 50.2% | 54% | 35.9% | 27% | 12.5% | 12.1

Source: PubChem BioAssay (NCI)
